Experimental findings from PubChem BioAssay (NCI) are described below.

About 83,000 compounds went through this panel and 20% of them were active in at least one assay; those are over-represented in the sample as a whole.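 Values shown are percent growth following 48 h exposure of cells in 96-well plates to a single concentration of compound; below 10 was considered active.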 Values without a mark were called inactive. Active and inactive are the calls of the source.

This assay concerns HL-60(TB) leukemia. In words: NCI-60 one-dose screen, 48 h (100 = growth as untreated, 0 = no growth, -100 = all killed). To be noted: 10 µM unless noted.
For `COc1cc2cc(Oc3ccc(NC(=O)c4cc(C(F)(F)F)cc(C(F)(F)F)c4)cc3)c(C)nc2cc1OCCN1CCOCC1`, the growth was 89.4%.

In the case of `CC[C@]12C=CCN3CC[C@@]4(c5ccc(OC)cc5N(C)[C@H]4[C@@](O)(C(=O)OC)[C@@H]1OC(=O)CCN1CCc4ccccc4C1)[C@@H]32`, the growth is 80.4%.

For the compound `O=S(=O)(Oc1ccc(-c2cn3ccoc3n2)cc1)c1cccc(C(F)(F)F)c1`, the growth was 105%.

As to `COc1ccc(/C=N/NC(=O)c2cn(C3CC3)c3c(OC)c(N4CC5CCCNC5C4)c(F)cc3c2=O)cc1` (configuration not stated), the growth is 80.6%.

Consider `Cc1ccc(-c2nc(SCC(=O)c3ccccc3)nc(Nc3ccc(S(N)(=O)=O)cc3)c2C#N)cc1`, for which the growth was 95.9%.

Regarding `COc1ccccc1/C=C/C(=O)c1nnn(-c2ccc(C(=O)O)cc2)c1C`, the growth is 83.2%.

For `CC1=C(C)C(=O)C(Nc2cccc(C)c2)=C(Br)C1=O`, the growth is 37%.

With `C/C(=C(\c1ccc(O)cc1)c1ccc(OCCN2CCCCCC2)cc1)c1ccc(Cl)cc1`, the growth was -49.2% (active).

With `O=C(Nc1nc2ccc([N+](=O)[O-])cc2s1)Nc1ccccc1Cl`, the growth was 28.7%.

Regarding `COc1cc(/C=N/n2cnc3oc(-c4ccccc4)cc3c2=N)cc(CN2CCCCC2)c1O`, the growth is -17.1% (active).

For the compound `N#Cc1cccc(CN2CCC3=C(C2)C(=O)N(Cc2ccc(Cl)cc2)C2=NCCCN23)c1`, the growth was 11.7%.

Take `Clc1ccc(-c2csc(Nc3cccc(Nc4csc(-c5ccc(Cl)cc5)n4)c3)n2)cc1`: the growth is 96.1%.

Take `Clc1ccc2c(N/N=C/c3c[nH]c4ccccc34)ccnc2c1`: the growth is -34.7% (active).

With `Cc1cc(=O)[nH]c(O)c1C#N`, the growth was 100%.

Turning to `COc1cc2c(cc1OC)C(Sc1ccc(F)cc1)c1c(nc(N)c(C#N)c1N)O2` (configuration not stated), the growth was -14.2% (active).

`CN1CCN(Cc2ccc(NC(=O)c3cncc(C#Cc4cnc5ccc(OCC(C)(C)O)nn45)c3)cc2C(F)(F)F)CC1`: the growth was 1.93% (active).

With `Nc1c(C(=O)c2ccccc2)sc2nc(-c3cnccn3)cc(-c3cccs3)c12`, the growth was 108%.

Consider `CCN(CC)c1ccc(/C=N/NC(=O)c2ccc(NS(C)(=O)=O)cc2)c(O)c1`, for which the growth was 0.843% (active).

With `CN1CCN(c2ccc(Nc3nc(NCCCNS(=O)(=O)c4ccc(F)cc4)c4sccc4n3)cc2)CC1`, the growth was 28.8%.

For `COC(=O)CCCNCCCn1ccc2cc(NCc3cccc(-c4ccccc4)c3C)ccc21`, the growth was 16.7%.

Consider `CCNC(=O)Oc1ccc(/C(=C(/C)c2ccc(Cl)cc2)c2ccc(OCCN3CCCC3)cc2)cc1`, for which the growth was 56.2%.

Regarding `CCCn1cnc2c(c1=N)C(c1ccc(OC)cc1)c1sc3c(C)cccc3c1O2` (configuration not stated), the growth was 0.388% (active).

Turning to `O=C(CSc1nc2ccccc2c(=O)n1-c1ccccc1)Nc1ccc(-c2nc3ccc([N+](=O)[O-])cc3[nH]2)cc1`, the growth was 89.3%.

In the case of `O=C(N/N=C\c1ccc(F)cc1)c1ccc2nc(-c3ccc(Br)cc3)[nH]c2c1`, the growth was 78.8%.

Take `COc1cc(/C=C/C(=O)c2cc(OC)c(OC)c(OC)c2)ccc1Oc1nc(NCCO)nc(N2CCOCC2)n1`: the growth is -5.23% (active).

As for `CN(C)C(=O)C1=NC(CO)C(=O)N(c2ccc(Cl)cc2)N1` (configuration not stated), the growth is 110%.

As to `COc1cc([C@H]2OC[C@H]3[C@@H]2CO[C@@H]3c2ccc(O)c(OC)c2)ccc1O`, the growth is 93.5%.

In the case of `CCc1ccc(NC(=O)N[C@@H](Cc2cccc(C)c2)C(=O)N[C@@H]2C(=O)N3CCC[C@H]3C(=O)N3CCCC[C@H]3C(=O)N[C@@H](CO)C(=O)N3C[C@H](C)C[C@H]3C(=O)O[C@H]2C)c(F)c1`, the growth was 15.8%.

`CC(O)C(NC(=O)C1CCCN1C(=O)CNC(=O)C1CC(=O)NCC(=O)NC(Cc2c[nH]c3ccccc23)C(=O)NC(Cc2ccc(O)cc2)C(=O)NCC(=O)NC(CO)C(=O)NC(CCC(N)=O)C(=O)NC(Cc2c[nH]c3ccccc23)C(=O)N1)C(=O)NCC(=O)NC(CCC(N)=O)C(=O)NC(CCCNC(=N)N)C(=O)NC(CC(=O)O)C(=O)O` (configuration not stated): the growth is 99.7%.

As to `O=C(/C=C/c1cccc(F)c1)c1cccc(OCCCOc2cccc(C(=O)/C=C/c3cccc(F)c3)c2)c1`, the growth is 68.3%.

As for `CCN(CC)c1ccc(/C=N/NC(=O)c2ccc(S(N)(=O)=O)cc2)cc1`, the growth was 2.37% (active).

Turning to `COc1ccc(CCN2C(=O)CSC2=S)cc1`, the growth was 54.6%.
